From PubChem BioAssay (NCATS)
Results filed as inconclusive are left out. Where a call stands in place of a potency, no number is given. The source made the active and inactive calls. The call rests on the fitted dose curve; in most records, active means well fitted curve in the direction sought with a large enough effect; inconclusive means small, poorly fitted or top-dose-only effect, or another doubt; inactive means no such curve, though single readings can be large; an effect the other way counts as inactive or inconclusive.

Assays:
[1] = qHTS of pediatric cancer cell lines to identify multiple opportunities for drug repurposing: Primary screen for NB-EBc1 cells (AID 1347095)
In short: (§1)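 Plated cells (500-1,000 per well, growth media) were allowed to settle for 5 hours, treated with compound dilutions for 48 hours, then lysed with CellTiter-Glo for 15 min at room temperature before luminescence reading.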

[2] = qHTS of pediatric cancer cell lines to identify multiple opportunities for drug repurposing: Primary screen for U-2 OS cells (AID 1347096); further: nearly all actives have a fitted effect of over 50% in size
In short: (§2)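 Cells (500-1,000/well) in growth media were settled 5 h at 37 degrees C, then given compounds for 48 h. Viability was read as CellTiter-Glo luminescence. Primary runs used MIPE at 11 points (0.78 nM-46 µM) and NPC at 8 points (0.59 nM-46 µM); follow-ups used 11 points.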

[3] = qHTS of pediatric cancer cell lines to identify multiple opportunities for drug repurposing: Primary screen for SK-N-SH cells (AID 1347098); further: nearly all actives have a fitted effect of over 65% in size; further: potency means the concentration at half of the fitted maximal effect
In short: (§3)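 Cells (500-1,000/well) rested 5 h, then received compounds for 48 h; metabolically active cells were measured by CellTiter-Glo luminescence. Final concentrations spanned up to 46 µM (MIPE, 11-point) or 0.59 nM-46 µM (NPC, 8-point) in primary screens, 11-point in follow-ups.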

[4] = qHTS of pediatric cancer cell lines to identify multiple opportunities for drug repurposing: Primary screen for NB1643 cells (AID 1347099); further: nearly all actives have a fitted effect of over 50% in size
In short: as §1

[5] = qHTS of pediatric cancer cell lines to identify multiple opportunities for drug repurposing: Primary screen for LAN-5 cells (AID 1347100)
In short: as §2

[6] = qHTS of pediatric cancer cell lines to identify multiple opportunities for drug repurposing: Primary screen for BT-12 cells (AID 1347101); further: nearly all actives have a fitted effect of over 25% in size
In short: as §3

[7] = qHTS of pediatric cancer cell lines to identify multiple opportunities for drug repurposing: Primary screen for Rh18 cells (AID 1347102); further: nearly all actives have a fitted effect of over 65% in size
In short: as §2

[8] = qHTS of pediatric cancer cell lines to identify multiple opportunities for drug repurposing: Primary screen for MG 63 (6-TG R) cells (AID 1347105); further: nearly all actives have a fitted effect of over 50% in size
In short: as §1

[9] = qHTS of pediatric cancer cell lines to identify multiple opportunities for drug repurposing: Primary screen for control Hh wild type fibroblast cells (AID 1347106);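 further: series mostly up to about 46 µM; a drop in luminescence marks cytotoxicity and a rise apparent proliferation; nearly all actives have a fitted effect of over 55% in size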
In short: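 Viability after 48 h compound treatment at 37C, 500-1,000 cells/well, read as ATP luminescence with CellTiter-Glo. Primary screens used 11-point (MIPE, 0.78 nM-46 µM) or 8-point (NPC, 0.59 nM-46 µM) final concentrations; follow-up screens used 11-point dilutions.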

[10] = qHTS of pediatric cancer cell lines to identify multiple opportunities for drug repurposing: Primary screen for Rh30 cells (AID 1347107); further: series mostly up to about 46 µM; nearly all actives have a fitted effect of over 75% in size
In short: as §2

[11] = qHTS of pediatric cancer cell lines to identify multiple opportunities for drug repurposing: Primary screen for Rh41 cells (AID 1347108);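 further: series mostly up to about 46 µM; luminescence drop marks cytotoxic hits; nearly all actives have a fitted effect of over 70% in size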
In short: as §1

[12] = qHTS of pediatric cancer cell lines to identify multiple opportunities for drug repurposing: Primary screen for RD cells (AID 1347104); further: nearly all actives have a fitted effect of over 55% in size
In short: as §1

[13] = qHTS of pediatric cancer cell lines to identify multiple opportunities for drug repurposing: Primary screen for Saos-2 cells (AID 1347097); further: nearly all actives have a fitted effect of over 40% in size
In short: as §1

[14] = qHTS of pediatric cancer cell lines to identify multiple opportunities for drug repurposing: Primary screen for OHS-50 cells (AID 1347103); further: nearly all actives have a fitted effect of over 40% in size
In short: as §3

[15] = qHTS of pediatric cancer cell lines to identify multiple opportunities for drug repurposing: Confirmatory screen for NB1643 cells (AID 1347109); further: nearly all actives have a fitted effect of over 45% in size
In short: as §2

[16] = qHTS of pediatric cancer cell lines to identify multiple opportunities for drug repurposing: Confirmatory screen for A673 cells (AID 1347110);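 further: cells exposed to compound for 48 h before the viability read; nearly all actives have a fitted effect of over 65% in size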
In short: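 Forty-eight-hour viability assay. Follow-up compounds ran at 11-point dilutions; positive control bortezomib at 2.3 uM final, neutral control DMSO.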

[17] = qHTS of pediatric cancer cell lines to identify multiple opportunities for drug repurposing: Confirmatory screen for BT-12 cells (AID 1347112); further: nearly all actives have a fitted effect of over 55% in size
In short: as §2

Row | SMILES | Potency [1] | Potency [2] | Potency [3] | Potency [4] | Potency [5] | Potency [6] | Potency [7] | Potency [8] | outcome [9] | Potency [10] | Potency [11] | Potency [12] | Potency [13] | Potency [14] | Potency [15] | Potency [16] | Potency [17]
1 | Cc1cc(C)c(/C=C2\C(=O)Nc3ccccc32)[nH]1 | inactive | inactive | inactive | inactive | inactive | inactive | inactive | inactive | inactive | inactive | inactive |  |  |  |  |  | 
2 | C[C@@H](O)[C@H]1C(=O)N2C(C(=O)O)=C(SCCN=CN)C[C@H]12 | inactive | inactive | inactive | inactive | inactive | inactive | inactive | inactive | inactive | inactive | inactive | inactive |  |  |  |  | 
3 | O=C(O)CP(=O)(O)O | inactive | inactive |  | inactive | inactive | inactive | inactive |  | inactive |  | inactive | inactive | inactive | inactive |  |  | 
4 | O=C(O)CN(CCN(CC(=O)O)CC(=O)O)CCN(CC(=O)O)CC(=O)O | inactive | inactive | inactive |  |  |  | inactive |  |  | inactive | inactive | inactive | inactive |  |  |  | 
5 | CCOC(=O)C1=C(C)NC(C)=C(C(=O)OC)C1c1cccc(Cl)c1Cl (centres undefined) | inactive | inactive |  |  | inactive |  | inactive | inactive | inactive |  | inactive | inactive | inactive |  |  |  | 
6 | CC(C)(Oc1ccc(CCNC(=O)c2ccc(Cl)cc2)cc1)C(=O)O | inactive | inactive | inactive | inactive | inactive | inactive | inactive | inactive |  |  | inactive | inactive |  | inactive |  |  | 
7 | CC[N+](C)(C)c1cccc(O)c1 | inactive | inactive | inactive |  | inactive |  | inactive | inactive |  |  | inactive | inactive | inactive | inactive |  |  | 
8 | CN1C[C@H](C(=O)N[C@]2(C)O[C@@]3(O)[C@@H]4CCCN4C(=O)[C@H](Cc4ccccc4)N3C2=O)C[C@@H]2c3cccc4[nH]cc(c34)C[C@H]21 | inactive | inactive | 30.7 µM (active) | inactive | inactive |  |  |  |  | inactive | inactive |  |  |  | inactive | inactive | inactive
9 | N[C@@H](COP(=O)(O)O)C(=O)O | inactive | inactive | inactive | inactive | inactive |  | inactive | inactive | inactive | inactive | inactive | inactive |  |  |  |  | 
10 | CN=C(NC#N)NCCSCc1nc[nH]c1C | inactive | inactive | inactive | inactive | inactive |  | inactive |  | inactive | inactive | inactive | inactive |  | inactive |  |  | 
